NTMT1 inh = NTMT1 methyltransferase inhibition. Q9BV86. Potency, µM (doses to about 114 µM), inactives show at the highest dose activity change, negative = inhibition, actives largely listed as inhibitors. NTMT1 MTase-Glo SAH luminescence, purified enzyme. 2.5% of 59,000 active;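 also: plate controls were DMSO vehicle for no effect and no enzyme for full effect; nearly all actives have a fitted effect of over 65% in size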
Target sequence (Q9BV86 whole entry, looked up): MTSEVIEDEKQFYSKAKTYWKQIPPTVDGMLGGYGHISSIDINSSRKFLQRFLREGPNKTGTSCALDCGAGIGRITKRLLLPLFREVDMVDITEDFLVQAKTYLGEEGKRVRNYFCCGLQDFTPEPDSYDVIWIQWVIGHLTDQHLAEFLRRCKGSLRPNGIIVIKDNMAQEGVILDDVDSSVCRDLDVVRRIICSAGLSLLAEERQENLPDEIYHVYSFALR
p53null 39C kill = p53 null cell cytotoxicity, nonpermissive temperature; H1299 p53-null (neo) cells, 39C, ATPlite viability, 24 h; Potency, µM (top dose mostly 46.1 µM), for the others: top-dose activity, negative = cell killing, usual class: cytotoxic; 0.97% of 55,000 active; AID 904;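 also: 0% = DMSO only and -100% = full killing by 100 µM tamoxifen; nearly all actives have a fitted effect of over 50% in size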
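Temperature-shift cytotoxicity format: compound titrations on p53-null or A138V-expressing H1299 cells held 24 hr at 39C, cell ATP then measured, AC50 from Hill model.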
p53null 32C kill = kills p53 null cells at the permissive temperature. H1299-neo p53 null cells, ATP luminescence, 24 h, 32C. Potency, µM (series often up to 46.1 µM), without a hit: at the highest dose activity change, negative = cytotoxicity, most hits filed as cytotoxic. 0.62% of 55,000 active. AID 903;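 also: 0% = DMSO only and -100% = full killing by 100 µM tamoxifen; nearly all actives have a fitted effect of over 55% in size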
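AC50 values derive from Hill modelling of qHTS concentration-response data (up to 46 uM) in H1299-neo cells. Cells were treated 24 h at 32C following overnight attachment at 37C; viability was read as cellular ATP.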
FH mod = Identification of activators of human fumarate hydratase by quantitative high-throughput screening; Fumarate hydratase, mitochondrial (Homo sapiens), P07954; FH coupled MDH/diaphorase resazurin fluorescence, 15 min; Potency, µM (titrated, usually from 79.9 µM), inactives show at the highest dose activity change, negative = inhibition, most hits filed as inhibitors; 0.22% of 54,000 active; also: % is scaled to controls: 0 for no effect and ±100 for the full control effect; the screen sought activators but most active calls are inhibition curves; nearly all actives have a fitted effect of over 45% in size
GALC G270D act = raises human GALC G270D mutant activity in cells. 145M-Twi-hGALC-G270D cells (Twitcher mouse brain line with human GALC G270D), HMU-beta-Gal fluorescence, 48 h. AID 1159614. Potency, µM (doses to about 57.5 µM), usual class: activators. 0.1% of 45,000 active; also: 0% is about no effect; nearly all actives have a fitted effect of over 65% in size
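Live 145M-Twi cells (Twitcher mouse brain-derived, GALC-null) stably expressing human GALC-G270D, with a wild-type GALC line, were compound-treated. Residual GALC activity was then read as fluorescence from 0.1 mM final HMU-β-gal at pH 5.2; higher signal means activation.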
The depositor's hits bear a star; ! = not active in a repeat; [ ] = dose if it differs, or a comment. The entries come from a sample that favours hits as a whole. Calls follow the shape of the dose curve; as a rule, active = well fitted curve in the direction sought with a large enough effect; inconclusive = small, poorly fitted or top-dose-only effect, or another doubt; inactive = no such curve, though single readings can be large; an effect the other way counts as inactive or inconclusive. Potency is read from the fitted curve at half-maximal effect.

For CCNC(=O)c1ccc(NC(=O)N2CCCCc3ccccc32)cc1 the results were NTMT1 inh -1.4%, p53null 39C kill -0.3%, p53null 32C kill -2.7%, FH mod 6.8% and GALC G270D act inactive.
CC1(N)CCN(c2cnc(-c3cccc(Cl)c3Cl)c(N)n2)CC1 was read as NTMT1 inh -0.2%[57.5 µM].
For c1ccc(-c2cnn3cc(-c4ccc(OCCN5CCOCC5)cc4)cnc23)cc1 the results were NTMT1 inh 4.3% and FH mod -8.9%.
For Cc1cc(-c2nc3ncccc3o2)ccc1N the results were p53null 39C kill inconclusive and p53null 32C kill 11.2µM*.
CCCCCCOC(=O)/N=C(\N)c1ccc(NCc2nc3cc(C(=O)N(CCC(=O)OCC)c4ccccn4)ccc3n2C)cc1 was read as NTMT1 inh 7.1%[57.5 µM] and FH mod -13.1%.
Cc1ccc(Cl)cc1N1CCN(C(=O)C2CCN(Cc3nc(-c4cccc(Cl)c4)oc3C)CC2)CC1 was read as NTMT1 inh -0.3%, p53null 39C kill 25.1µM*, p53null 32C kill -0.4%, FH mod -22.8% and GALC G270D act inactive.
For COc1ccc(-n2nc3c(N4CCC(C(=O)NCc5cccc(F)c5)CC4)nnc(C)c3c2C)cc1 the results were NTMT1 inh -5.0%, p53null 39C kill 3.16µM*, p53null 32C kill -12.0%, FH mod -1.4% and GALC G270D act inactive.
COc1ccc(S(=O)(=O)N(CCc2ccccc2)CC(=O)Nc2cc(Cl)ccc2C)cc1 was read as NTMT1 inh 3.98µM*, p53null 39C kill 10.1%, p53null 32C kill 1.1%, FH mod -16.4% and GALC G270D act inactive.
COC(=O)Nc1nc2ccc(C(=O)c3ccccc3)cc2[nH]1 was read as NTMT1 inh 30.4µM*!, FH mod -6.0%[53.3 µM] and GALC G270D act inactive.
NC(=O)NCCCC(NC(=O)Cc1ccccc1)C(=O)O (configuration not stated) was read as NTMT1 inh -11.6%[57.5 µM] and FH mod 2.3%.
`Cc1ccc(/C=C/c2nc3ccccc3[nH]2)cc1` gave NTMT1 inh 5.01µM*, p53null 39C kill 1.58µM*, p53null 32C kill 0.398µM*, FH mod -0.2% and GALC G270D act inactive.
For CCCCN(CC)CCCNC(=O)C1CCN(c2nc3ccc(CC)cc3s2)CC1 the results were NTMT1 inh -16.7%, p53null 39C kill 12.6µM*, p53null 32C kill inconclusive, FH mod -5.2% and GALC G270D act inactive.
CCOCCCn1c(=N)c(C(=O)NC(C)c2ccccc2)cc2c(=O)n3cccc(C)c3nc21 (configuration not stated) was read as NTMT1 inh 1.9%, p53null 39C kill -3.3%, p53null 32C kill 10.7%, FH mod 4.3% and GALC G270D act 20µM*.
For CCc1ccc(NC(=O)Nc2cn(C)c(=O)c3ccccc23)cc1 the results were NTMT1 inh inconclusive, p53null 39C kill 12.4%, p53null 32C kill 6.7%, FH mod 31.6µM*[activator] and GALC G270D act inactive.
For COc1ccc(CNC(=O)c2ccc3c(c2)nc2n3CCCCC2)cc1 the results were NTMT1 inh -3.0%, p53null 39C kill -56.6%, p53null 32C kill inconclusive, FH mod -11.7% and GALC G270D act inactive.
Screening CCCS(=O)c1ccc2nc(NC(=O)OC)[nH]c2c1 (configuration not stated) returned NTMT1 inh 50.1µM*!, FH mod 5.7% and GALC G270D act inactive.
`COc1ccc(-n2nc3c(N4CCCC(C(=O)NCc5ccc(C)cc5)C4)nnc(C)c3c2C)cc1` (configuration not stated) gave NTMT1 inh inconclusive, p53null 39C kill 14.6%, p53null 32C kill inconclusive, FH mod -25.0% and GALC G270D act inactive.
For CC(=O)c1ccc(N2CCN(S(=O)(=O)c3ccc(N4CCCC4=O)cc3)CC2)cc1 the results were NTMT1 inh 6.8%.
For CCOC(=O)c1cccc(NS(=O)(=O)c2ccc(NC(=O)Cc3ccc(Cl)c(Cl)c3)cc2)c1 the results were NTMT1 inh -2.6%.
`Cc1ccc(CNC(=O)c2ccc3c(c2)nc2n3CCCC2)cc1` gave NTMT1 inh 1.5%, p53null 39C kill 3.4%, p53null 32C kill -9.6%, FH mod 3.9% and GALC G270D act inactive.
Screening CC[C@@]1(O)C(=O)OCc2c1cc1n(c2=O)Cc2c-1nc1ccccc1c2CCNC(C)C returned NTMT1 inh 13.3%[12.6 µM].
`CN(C)CCCNc1c2ccccc2nc2c1[nH]c1ccccc12` gave NTMT1 inh 35.5µM* and FH mod 7.9%.
For COc1cc(O)c(C(CC(=O)N2CC(C)CC(C)C2)c2ccc(O)cc2)c(OC)c1 (configuration not stated) the results were NTMT1 inh 3.7%[228 µM].
Cc1cc(-c2nnc3n2CCCCC3)c(C)n1-c1ccncc1 was read as NTMT1 inh 4.3%[57.5 µM].
O=C(NCCc1ccccc1)c1ccc(CSc2nc3cccnc3n2Cc2ccc(F)cc2)cc1 was read as NTMT1 inh -1.6%, p53null 39C kill -0.7%, p53null 32C kill 11.5%, FH mod -21.6% and GALC G270D act inactive.
Cc1cccc2sc(N(CCN(C)C)C(=O)c3ccc4c(c3)OCCO4)nc12 was read as NTMT1 inh inconclusive, p53null 39C kill -1.6%, p53null 32C kill -11.7%, FH mod -0.6% and GALC G270D act inactive.
Screening CN(C)S(=O)(=O)c1ccc(C(=O)NC2CC(=O)N(c3ccc4c(c3)OCCO4)C2)cc1 (configuration not stated) returned NTMT1 inh 89.1µM*, p53null 39C kill -6.3%, p53null 32C kill 7.1%, FH mod -0.3% and GALC G270D act inactive.
`O=C1CCCC2=C1C(c1[nH]ncc1Cl)N=C(Nc1nc3cc([S+](=O)([O-])N4CCOCC4)ccc3o1)N2` (configuration not stated) gave NTMT1 inh -2.7%[57.5 µM].
N#Cc1cccc(-c2ccc(CNc3nc(-c4ccccc4C(F)(F)F)nc4ccccc34)cc2)c1 was read as NTMT1 inh 11.1%.
Screening Brc1c(Br)c(Br)c2n[nH]nc2c1Br returned NTMT1 inh 11.2µM* and FH mod 31.6µM*.
For O=C(O)c1cc(-c2c(-c3ccccc3)nn3ccccc23)n[nH]c1=O the results were NTMT1 inh -6.0%[57.5 µM] and FH mod -0.3%.
